The structures appear in SMILES notation. Inconclusive results are not listed. Values without a mark were called inactive. Activity calls are given as the source filed them. The call rests on the fitted dose curve; in most records, active means well fitted cell-killing curve with a large enough effect; inconclusive means small, poorly fitted or top-dose-only effect, or effect the other way; inactive means no such curve, though single readings can be large or run the other way.

The nature of experiment [1]: Viability qHTS for spleen associated tyrosine kinase inhibitor (SYKi) naive MV4-11 cells (AID 1963823). Further: nearly all actives have a fitted effect of over 40% in size. As to conditions: MV4-11 AML viability, CellTiter-Glo luminescence, 72 h; series mostly up to 45 µM. In outline: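 CellTiter-Glo luminescence, 10 min room-temperature incubation, gave viability. Cells: naive MV4-11 (500/well), treated 72 hr at 37 C, 5% CO2.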
(In qHTS, concentration-response curves come from the screen itself.)

A short description of experiment [2]: Viability qHTS for spleen associated tyrosine kinase inhibitor (SYKi) drug resistant MV4-11 cells (AID 1963824). Further: nearly all actives have a fitted effect of over 35% in size. As to conditions: SYKi-resistant MV4-11 viability, CellTiter-Glo, 72 h; series mostly up to 45 µM. In outline:
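SYK inhibitor-resistant MV4-11 AML cells, 500 per well, added to predispensed compounds and incubated 72 hr at 37 C, 5% CO2. Viability measured by CellTiter-Glo luminescence after 10 min at room temperature.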
Potency means the concentration at half of the fitted maximal effect.

Take `CCOC(=O)c1cnn(-c2ccccc2)c1NC(=O)c1cc2nc(-c3ccco3)cc(C(F)(F)Cl)n2n1`: the Potency entry in experiment [1] and in experiment [2] was “inactive” in each case.
In the case of `C[C@@H]1C(=O)O[C@H](C)[C@H]1CC(=O)[C@](C)(O)[C@H]1CC[C@@]2(O)C3=CC(=O)[C@@H]4C[C@@H](O)[C@@H](O)C[C@]4(C)C3CC[C@]12C` (stereo not given in full), the Potency entry in experiment [1] and in experiment [2] was “inactive” throughout.
Regarding `CCC(C)(NC(=O)C(CCC(N)=O)NC(=O)C1CC(O)CN1C(=O)C(C)(C)NC(=O)C(C)(C)NC(=O)C(CC(C)C)NC(=O)CNC(=O)C(NC(=O)C(C)(C)NC(=O)C(C)(C)NC(=O)C(C)(C)NC(=O)C(Cc1ccccc1)NC(C)=O)C(C)C)C(=O)N1CC(O)CC1C(=O)NC(C)(C)C(=O)NC(CO)Cc1ccccc1` (stereo not given), the Potency in experiment [1] is 1.74 µM (active); in experiment [2], 0.616 µM (active).
As to `CC1=C(C(=O)O)/C(=C\CO[C@@H]2O[C@H](CO)[C@@H](O)[C@H](O)[C@H]2O)C(OC(=O)/C=C/c2ccc(O)cc2)C1` (stereo not given in full), the Potency result in experiment [1] and in experiment [2] was “inactive” in each case.
`CCC(C)CNCC(=O)N1CCc2sccc2C1COc1cccc(C)c1` (stereo not given): the Potency in experiment [1] and in experiment [2] was 9.2 µM (active) throughout.
For the compound `CC(C)(O)c1ccc2c(c1)C(O)C[C@H]1[C@](C)(C(=O)O)CCC[C@]21C` (stereo not given in full), the Potency result in experiment [1] and in experiment [2] was “inactive” each time.
On to `Cc1cc(O)c(C(C)C)cc1O[C@@H]1O[C@H](CO)[C@@H](O)[C@H](O)[C@H]1O`, for which the Potency result in experiment [1] and in experiment [2] was “inactive” each time.
`CC1=C(CC/C(C)=C/C(=O)O)[C@@]2(C)CCCC(C)(C)C2CC1=O` (stereo not given in full): the Potency entry in experiment [1] and in experiment [2] was “inactive” throughout.
Regarding `C=C1C(=O)OC2/C=C(\C)CC/C=C(\C)CC(OC(C)=O)C12` (stereo not given), the Potency in experiment [1] and in experiment [2] was 2.59 µM (active) each time.
Turning to `CC1(C)CC[C@]2(C(=O)O[C@@H]3O[C@H](CO)[C@@H](O)[C@H](O)[C@H]3O)CC[C@]3(C)C(=CCC4[C@@]5(C)C[C@H](O)[C@H](O[C@@H]6OC[C@@H](O)[C@H](O)[C@H]6O)[C@@](C)(CO)C5CC[C@]43C)C2C1` (stereo not given in full), in experiment [1], the viability (% of control) is 96.5% [at 9.25 µM]. Also, the viability, % of control in experiment [2] is 109% [at 9.25 µM].
For `C=C(C)[C@@H]1CC[C@]2(C)CC[C@]3(C)C(CCC4[C@@]5(C)CC[C@H](O)C(C)(C)C5CC[C@]43C)C12` (stereo not given in full), the Potency result in experiment [1] and in experiment [2] was “inactive” in each case.
`Cn1sc(=O)n(Cc2ccccc2)c1=O`: the figures for the Potency in experiment [1] and in experiment [2] were 2.59 µM (active) and 2.91 µM (active), respectively.
For `Cc1ccc(NS(=O)(=O)c2cc3c(cc2N[C@H](C)CO)NC(=O)CC3)cc1C` the same measures were 20.6 µM (active) and 14.6 µM (active).
Taken in the same sequence, the figures for `C[C@@H]1C[C@@H]2O[C@H]2/C=C\C=C\C(=O)Cc2c(Cl)c(O)cc(O)c2C(=O)O1` were 0.0404 µM (active) and 0.064 µM (active).
Turning to `CC(=O)c1c(C)cc(O[C@@H]2O[C@H](CO)[C@@H](O)[C@H](O)[C@H]2O)cc1O`, the Potency entry in experiment [1] and in experiment [2] was “inactive” in each case.
Regarding `CCCCc1nc(C)c(CC(=S)N(C)C)c(=O)n1Cc1ccc(-c2ccccc2-c2nn[nH]n2)cc1`, the Potency entry in experiment [1] and in experiment [2] was “inactive” throughout.
In the case of `CC(/C=C/C1(O)C2(C)COC1(C)CC(=O)C2)O[C@@H]1O[C@H](CO)[C@@H](O)[C@H](O)[C@H]1O` (stereo not given in full), the Potency entry in experiment [1] and in experiment [2] was “inactive” throughout.
Consider `CC1CC(O)C2(C)C(C(=O)O)=CCCC2C1(C)CCc1ccoc1` (stereo not given), for which the Potency result in experiment [1] and in experiment [2] was “inactive” in each case.
Take `C=C[C@]1(C)C[C@H](O)[C@@H]2[C@H](OC(=O)[C@@H]2C)C1/C(C)=C/O[C@@H]1O[C@H](CO)[C@@H](O)[C@H](O)[C@H]1O` (stereo not given in full): the Potency entry in experiment [1] and in experiment [2] was “inactive” in each case.
For `C[C@]12CCC[C@](C)(C(=O)O)C1CCC13C=C(CO)C(CCC12)C3` (stereo not given in full), the Potency result in experiment [1] and in experiment [2] was “inactive” in each case.
As to `Cc1ccc(NS(=O)(=O)c2ccc3c(c2)CCC(=O)N3)cc1C`, the Potency was 11.6 µM (active) in experiment [1] and 9.2 µM (active) in experiment [2].
Taken in the same sequence, the figures for `COC1=CC(=O)O/C1=C(/OC)[C@@H]1O[C@H]1c1ccccc1` were 23.1 µM (active) and 10.3 µM (active).
As to `C/C=C(/C)C(=O)OC1CC(C)(C)CC2C3=CCC4C5(C)CCC(OC6OC(C)C(OC7OC(C(=O)O)C(O)C(OC8OC(CO)C(O)C(O)C8OC8OC(CO)C(O)C(O)C8O)C7O)C(O)C6O)C(C)(C)C5CCC4(C)C3(C)C(OC(=O)/C=C/C=C/C=C/CCC)C(OC(C)=O)C12CO` (stereo not given), the viability (% of control) in experiment [1] is 68.8% [at 9.25 µM]. For the same compound, the viability, % of control in experiment [2] was 73.3% [at 9.25 µM].
In the case of `CCC(C)/C=C(C)/C=C/C1=CC2=C(Cl)C(=O)C(C)(OC(C)=O)C(=O)C2(O)C(OC)O1` (stereo not given), the figures for the Potency in experiment [1] and in experiment [2] were 11.2 µM (active) and 7.96 µM (active), respectively.
Regarding `C/C=C/C=C/C(CC(=O)O)Nc1ccc(C=O)cc1` (stereo not given), the Potency result in experiment [1] and in experiment [2] was “inactive” throughout.

The values are drawn from PubChem BioAssay (NCATS).
